What was measured:
Type in all cases: functional
[1] = system: Plasmodium falciparum; assay: GSK_TCMDC: Inhibition of Plasmodium falciparum 3D7 in whole red blood cells, using parasite LDH activity as an index of growth. Test compounds present at 2uM
[2] = system: Plasmodium falciparum; assay: GSK_TCMDC: Inhibition of Plasmodium falciparum Dd2 in whole red blood cells, using parasite LDH activity as an index of growth. Test compounds present at 2uM
[3] = system: HepG2; assay: GSK_TCMDC: Percent inhibition of human HepG2 cell line. Test compounds present at 10uM.

## CCCC[C@H](NC(=O)O[C@H](COc1ccc(OCc2ccccc2)cc1)C(C)(C)C)C(=O)C(=O)Nc1cc[nH]n1
[1]
  Inhibition: 88%
[2]
  Inhibition: 71%
[3]
  Inhibition: 21%

## Oc1ccc(Cl)c2c1C(c1ccccc1)=NCC2
[1]
  Inhibition: 95%
[2]
  Inhibition: 43%
[3]
  Inhibition: 0%

## Cc1noc(NC(=O)c2sc3ccccc3c2O)c1C
[1]
  Inhibition: 90%
[2]
  Inhibition: 50%
[3]
  Inhibition: 0%

## COC(=O)C1=C(C)NC2=C(C(=O)CC(c3ccc(OC)c(OC)c3)C2)C1c1cccc(O)c1 (stereo not given)
[1]
  Inhibition: 99%
[2]
  Inhibition: 69%
[3]
  Inhibition: 2%

## O=C(/C=C/c1ccc(Cl)c(Cl)c1)NC1CCC(CN2CCC(c3cc4ccccc4[nH]3)CC2)CC1 (stereo not given)
[1]
  Inhibition: 96%
[2]
  Inhibition: 0%
[3]
  Inhibition: 19%

## c1ccn2c(Sc3ncnc4sccc34)ncc2c1
[1]
  Inhibition: 100%
[2]
  Inhibition: 100%
[3]
  Inhibition: 0%

## CCN(CC)CCOc1ccc(C(O)(C#CC(O)(c2ccc(C)cc2)c2ccc(OCCN(CC)CC)cc2)c2ccc(C)cc2)cc1 (stereo not given)
[1]
  Inhibition: 97%
[2]
  Inhibition: 98%
[3]
  Inhibition: 94%

## COc1ccc(Cl)cc1NC(=O)C(C)N1CCN(S(=O)(=O)c2ccccc2F)CC1 (stereo not given)
[1]
  Inhibition: 93%
[2]
  Inhibition: 66%
[3]
  Inhibition: 5%

## CCC1CN2CCc3c([nH]c4ccccc34)C2CC1CC1NCCc2cc(OC)c(OC)cc21.Cl (stereo not given)
[1]
  Inhibition: 100%
[2]
  Inhibition: 83%
[3]
  Inhibition: 26%

## COC(=O)c1ccc(CCC(C)NCC(O)c2cccc(Cl)c2)cc1.Cl (stereo not given)
[1]
  Inhibition: 100%
[2]
  Inhibition: 94%
[3]
  Inhibition: 0%

## CCN(CCCN1CCCCC1)c1cc(C)nc(Nc2cccc3c2CCCC3)n1.O=C(O)C(F)(F)F
[1]
  Inhibition: 92%
[2]
  Inhibition: 46%
[3]
  Inhibition: 60%

## Cc1c(-c2cccc(C(C)(C)NC3CCN(Cc4ccccc4)CC3)c2)cnc(N)c1C.Cl
[1]
  Inhibition: 100%
[2]
  Inhibition: 39%
[3]
  Inhibition: 14%

## COc1ccc(-c2ccc(NC(=O)c3ccc(C#N)cc3)cc2)cc1CN(C)CCO.O=C(O)C(F)(F)F
[1]
  Inhibition: 99%
[2]
  Inhibition: 44%
[3]
  Inhibition: 41%

## CN1CCc2ccc(NC(=O)Nc3cccc([N+](=O)[O-])c3)cc2C1
[1]
  Inhibition: 87%
[2]
  Inhibition: 3%
[3]
  Inhibition: 0%

## COc1ccc(Oc2ccc(-c3c(O)cc(C)nc3C)cc2)cc1
[1]
  Inhibition: 93%
[2]
  Inhibition: 88%
[3]
  Inhibition: 0%

## CC(Oc1cccc(Cl)c1)C(=O)N1CCc2ccccc21 (stereo not given)
[1]
  Inhibition: 94%
[2]
  Inhibition: 77%
[3]
  Inhibition: 4%

## Cc1cccc(OCC2CCN(c3ncc(C(=O)NC4CC4)cc3Cl)CC2)c1
[1]
  Inhibition: 90%
[2]
  Inhibition: 78%
[3]
  Inhibition: 0%

## O=C(O)C(F)(F)F.O=S(=O)(NC1CCN(c2ccnc3cc(Cl)ccc23)C1)c1ccc(F)cc1 (stereo not given)
[1]
  Inhibition: 98%
[2]
  Inhibition: 88%
[3]
  Inhibition: 3%

## NCC1CCCN1Cc1ccc(-c2ccc(-c3nc4ccccc4[nH]3)s2)cc1.O=C(O)C(F)(F)F (stereo not given)
[1]
  Inhibition: 98%
[2]
  Inhibition: 97%
[3]
  Inhibition: 17%

## Cl.NC(=O)c1cccc(Nc2nccc(Nc3ccc(Oc4ccc5ccccc5c4)cc3)n2)c1
[1]
  Inhibition: 96%
[2]
  Inhibition: 31%
[3]
  Inhibition: 15%

## Oc1ccc2[nH]cc(C3CCN(CCCNCc4ccc(-c5ccccc5)cc4)CC3)c2c1
[1]
  Inhibition: 100%
[2]
  Inhibition: 0%
[3]
  Inhibition: 22%

## COc1ccc2nccc(NC(=O)CNCc3ccc(-c4ccccc4)cc3)c2c1
[1]
  Inhibition: 100%
[2]
  Inhibition: 35%
[3]
  Inhibition: 11%

## Cc1ccc(CNC(=O)[C@H](Cc2ccccc2)Nc2ccnc(NCC3CCCCC3)n2)cc1.O=C(O)C(F)(F)F
[1]
  Inhibition: 92%
[2]
  Inhibition: 61%
[3]
  Inhibition: 84%

## COc1cccc(C(=O)Nc2nc3c(s2)CCN(Cc2ccccc2N2CCNCC2)CC3)c1.O=C(O)C(F)(F)F
[1]
  Inhibition: 89%
[2]
  Inhibition: 11%
[3]
  Inhibition: 7%

## O=C(/C=C/c1ccc(Cl)c(Cl)c1)N1CCC(CCN2CCc3[nH]c4ccccc4c3C2)CC1.O=C(O)C(F)(F)F
[1]
  Inhibition: 96%
[2]
  Inhibition: 0%
[3]
  Inhibition: 22%

## CCCc1cc(OC)c(CC2c3cc(O)c(Cl)cc3CCN2C)cc1OC.Cl (stereo not given)
[1]
  Inhibition: 100%
[2]
  Inhibition: 99%
[3]
  Inhibition: 19%

## CCCCCN1CCCC(CNS(=O)(=O)c2ccc(C(=O)Nc3ccc(C(F)(F)F)cc3)cc2)C1.O=C(O)C(F)(F)F (stereo not given)
[1]
  Inhibition: 94%
[2]
  Inhibition: 0%
[3]
  Inhibition: 51%

## CNC(=O)c1ccc2nc(-c3ccc(-c4ccccc4)cc3)n(CC3CCN(CC4CCCC4)CC3)c2c1.O=C(O)C(F)(F)F
[1]
  Inhibition: 84%
[2]
  Inhibition: 36%
[3]
  Inhibition: 13%

## COc1cc(Cc2cnc(N)nc2N)ccc1OCc1ccc(NC(C)=O)cc1
[1]
  Inhibition: 98%
[2]
  Inhibition: 0%
[3]
  Inhibition: 9%

## O=C(/C=C/c1cccc(Br)c1)NCCCCCN1CCC(c2c[nH]c3ccccc23)CC1
[1]
  Inhibition: 100%
[2]
  Inhibition: 15%
[3]
  Inhibition: 38%

Source: ChEMBL document CHEMBL1157539, “Thousands of chemical starting points for antimalarial lead identification” (Nature, 2010)
